Assay results taken from PubChem BioAssay.

target: NADPH oxidase 5 (Homo sapiens) (UniProt Q96PH1); assay: compounds shifting NOX5 Amplex Red fluorescence – cell-based, HEK293-NOX5, NOX inhibitor project, primary screen (AID 1161); details: HEK293-NOX5, ionomycin, 45 min, higher = more signal
Sequence (Q96PH1 whole entry, looked up): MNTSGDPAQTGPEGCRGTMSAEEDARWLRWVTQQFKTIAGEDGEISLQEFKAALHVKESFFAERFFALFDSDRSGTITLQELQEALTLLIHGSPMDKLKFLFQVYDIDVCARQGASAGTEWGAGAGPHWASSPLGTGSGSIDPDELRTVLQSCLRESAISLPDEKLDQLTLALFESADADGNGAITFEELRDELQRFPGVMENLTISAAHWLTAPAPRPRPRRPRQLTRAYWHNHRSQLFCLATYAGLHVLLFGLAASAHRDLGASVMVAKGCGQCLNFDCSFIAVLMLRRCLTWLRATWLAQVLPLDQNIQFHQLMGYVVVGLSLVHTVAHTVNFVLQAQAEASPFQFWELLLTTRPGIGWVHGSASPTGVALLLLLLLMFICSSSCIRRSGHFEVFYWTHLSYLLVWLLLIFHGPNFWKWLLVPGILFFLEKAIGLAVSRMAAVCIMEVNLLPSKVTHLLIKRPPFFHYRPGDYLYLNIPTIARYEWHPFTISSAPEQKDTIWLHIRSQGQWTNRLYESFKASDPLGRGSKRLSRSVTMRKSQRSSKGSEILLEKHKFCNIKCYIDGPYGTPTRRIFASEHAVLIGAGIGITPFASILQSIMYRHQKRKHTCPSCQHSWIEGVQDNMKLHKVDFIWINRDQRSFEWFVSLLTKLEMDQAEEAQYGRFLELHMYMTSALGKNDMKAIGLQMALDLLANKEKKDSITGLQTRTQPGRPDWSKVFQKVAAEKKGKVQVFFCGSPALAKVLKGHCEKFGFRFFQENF

**Q.** Which z-score does the source give for COc1cc(CO)cc(I)c1O[C@H]1C=C(C(=O)NCCO)C[C@@H](N(CC2CCCCC2)C(=O)c2cc3ccccc3oc2=O)[C@@H]1O here?
**A.** Its z-score is 0.647.

**Q.** How did the z-score turn out when C=C(CCCC)/C(=C/C[C@@H](OC(=O)c1ccncc1)c1cccc(OCCO)c1)c1cc(C(=O)OC)ccc1OC was run?
**A.** Its z-score is -0.975.

**Q.** For C=CCC(OC(C)=O)[C@@H]1[C@@H](N(Cc2ccc(-c3ccccc3)cc2)C(=O)c2ccc(-c3ccccc3)cc2)c2cc(OCCCO)ccc2N1C(=O)Cc1ccc(OC)cc1 (stereo partly specified), which z-score is on record?
**A.** The z-score was 1.41.

**Q.** For CC(=O)NCCCC[C@@H]1NC(=O)[C@H]2C[C@@H](C(=O)NCCCCCCN(C)C)[C@@H](c3ccc(O)cc3)N2C1=O, which z-score is on record?
**A.** Its z-score is -0.479.

**Q.** With Cc1ccc(S[C@]2(C(=O)NC(C)C)CC(=O)N(C3Cc4ccccc4C3)[C@@H]2c2ccc(CO)cc2)cc1 as the compound, how does the z-score read?
**A.** Its z-score is -0.927.

**Q.** Which z-score does the source give for Cc1ccc(N2C(=O)c3ccccc3[C@](C)(C(=O)NCC(C)C)[C@@H]2c2ccc(CO)cc2)nc1 here?
**A.** Its z-score is -1.63.

**Q.** Which z-score does the source give for [N-]=[N+]=NCc1ccccc1C[C@]1(C(=O)N2CCCCC2)N=C(c2ccc(OCCCO)cc2)O[C@H]1c1ccccc1CN=[N+]=[N-] here?
**A.** The z-score was -0.824.

**Q.** How did the z-score turn out when C=C(CCCC)/C(=C/C[C@H](OC(=O)c1ccncc1)c1cccc(OCCO)c1)c1cc(C(=O)OC)ccc1OC was run?
**A.** The z-score was -2.92.

**Q.** Which z-score does the source give for O=C(CS)NCCCCCCNC(=O)[C@@H]1C[C@@H]2C(=O)N[C@@H](Cc3ccccc3)C(=O)N2[C@@H]1c1ccc(O)cc1 here?
**A.** The z-score was 0.729.

**Q.** With C=C(CCCC)C(=O)CC[C@@H](OC(=O)c1cccnc1)c1cccc(OCCO)c1 as the compound, how does the z-score read?
**A.** Its z-score is -1.41.

**Q.** With COc1ccc([C@H]2C[C@H]3C(Br)=C[C@]2(OC)C(=O)[C@]32CO2)cc1 as the compound, how does the z-score read?
**A.** The z-score was -0.292.

**Q.** C=C(C(=O)CC[C@H](OC(=O)c1ccccc1-c1ccccc1C(=O)O)c1ccc(CO)o1)C(C)C was tested. Which z-score did it give?
**A.** The z-score was -0.867.

**Q.** How did the z-score turn out when C#CCCCON=C1C[C@@H](O)[C@@H](O)[C@@H]2[C@@H]3C(=O)N(Cc4ccc5c(c4)OCO5)C(=O)[C@@H]3CC[C@H]12 was run?
**A.** Its z-score is -0.124.

**Q.** COC(=O)c1ccc(C#CC(NP(=O)(c2ccccc2)c2ccccc2)c2ccccc2)cc1 (stereo unspecified) was tested. Which z-score did it give?
**A.** The z-score was -4.46.

**Q.** Which z-score does the source give for CCOC(=O)C1=CC[C@@H](c2ccc(-c3ccc(OCc4ccccc4)cc3)c(OC)c2)N(S(=O)(=O)c2ccc(C)cc2)[C@H]1c1ccccc1 here?
**A.** Its z-score is 0.429.

**Q.** How did the z-score turn out when CC(c1ccccc1)C(O)C1C=CC2C(=O)N(C)C(=O)C2N1N(c1ccccc1)c1ccccc1 (stereo unspecified) was run?
**A.** Its z-score is -0.649.

**Q.** C=C[C@H](OC)[C@@H](OC(=O)Nc1ccc(SC)cc1)c1ccc(O)c(F)c1 was tested. Which z-score did it give?
**A.** Its z-score is -1.06.

**Q.** C=C(CCCC)C(=O)CC[C@@H](OC(C)=O)c1ccccc1OCCO was tested. Which z-score did it give?
**A.** Its z-score is -1.68.

**Q.** Which z-score does the source give for CC(=O)NCCCC[C@@H]1NC(=O)[C@H]2C[C@@H](C(=O)NCCCCCCN(C)C)[C@@H](c3cccc(OCCO)c3)N2C1=O here?
**A.** The z-score was 1.44.

**Q.** With CCCC=C(CCC)[C@@H](NS(=O)(=O)c1cccc(C(F)(F)F)c1)c1ccc(C(=O)OC)cc1 as the compound, how does the z-score read?
**A.** The z-score was 1.87.

**Q.** Which z-score does the source give for O=C(NCc1ccccc1)[C@@]1(Cc2ccccc2)COC(c2ccc(OCCCO)cc2)=N1 here?
**A.** The z-score was -2.81.

**Q.** [N-]=[N+]=NCc1ccccc1[C@H]1OC(c2ccc(OCCCO)cc2)=N[C@@]1(Cc1ccccc1N=[N+]=[N-])C(=O)NCc1ccccc1 was tested. Which z-score did it give?
**A.** Its z-score is -0.56.

**Q.** NC(=O)NCC#Cc1ccc2c(c1)[C@]1(C(=O)N2)[C@H](C(=O)N2CCCCCCC2)[C@H]2C(=O)O[C@H](c3ccccc3)[C@H](c3ccccc3)N2[C@@H]1c1ccccc1OCCO was tested. Which z-score did it give?
**A.** The z-score was 0.881.

**Q.** Which z-score does the source give for C#CCNC(/C=C/c1ccccc1)CO (stereo unspecified) here?
**A.** Its z-score is -0.548.

**Q.** How did the z-score turn out when O=C1C2C=CC(C(O)C(c3ccccc3)c3ccccc3)N(Nc3ccc([N+](=O)[O-])cc3)C2C(=O)N1c1ccccc1 (stereo unspecified) was run?
**A.** The z-score was -0.097.

**Q.** How did the z-score turn out when C=C(CCCC)/C(=C/C[C@@H](OC(=O)c1ccncc1)c1ccc(CO)o1)c1cnc2ccccc2c1 was run?
**A.** The z-score was -0.634.

**Q.** With CCc1cccc(NC(=O)O[C@H]2[C@H](OC(=O)Nc3ccccc3)[C@@H](OC(=O)Nc3ccccc3)[C@@H](OC)O[C@@H]2CO)c1 as the compound, how does the z-score read?
**A.** Its z-score is -2.35.

**Q.** C=CC[C@]1(C(=O)N2CCCCC2)N=C(c2ccc(OCCCO)cc2)O[C@H]1c1ccccc1N=[N+]=[N-] was tested. Which z-score did it give?
**A.** The z-score was -0.971.

**Q.** For C#C[C@H](O[Si](C#Cc1ccccc1)(C(C)C)C(C)C)c1ccccc1, which z-score is on record?
**A.** Its z-score is -2.37.

**Q.** Which z-score does the source give for CCOC(=O)C1=CC[C@@H](c2ccccc2)N(S(=O)(=O)c2ccc(C)cc2)[C@H]1C here?
**A.** Its z-score is 0.0997.

**Q.** For O=C(N1CCCCC1)[C@@]1(CCS(=O)(=O)c2ccccc2)N=C(c2ccc(OCCCO)cc2)O[C@H]1c1ccccc1, which z-score is on record?
**A.** Its z-score is -4.84.

**Q.** Which z-score does the source give for CC(C)(C)OC(=O)CC[C@]1(C(=O)N2CCCCC2)N=C(c2ccc(OCCCO)cc2)O[C@H]1c1ccccc1 here?
**A.** The z-score was 0.541.

**Q.** For N#Cc1ccc(NN2C(C(O)CCc3ccccc3)C=CC3C(=O)N(c4ccccc4)C(=O)C32)cc1 (stereo unspecified), which z-score is on record?
**A.** Its z-score is -1.41.

**Q.** How did the z-score turn out when Cc1ccc(S[C@]2(C(=O)NC3CC3)CC(=O)N(Cc3cc(C(F)(F)F)cc(C(F)(F)F)c3)[C@@H]2c2ccc(CO)cc2)cc1 was run?
**A.** Its z-score is 1.78.

**Q.** For C#CCCCON=C1C[C@@H](O)[C@@H](O)[C@@H]2[C@@H]3C(=O)N(Cc4ccc5c(c4)OCO5)C(=O)[C@@H]3CC[C@@H]12, which z-score is on record?
**A.** Its z-score is -0.019.

**Q.** With Cc1ccc(S(=O)(=O)N2[C@@H](c3ccccc3)C(C(=O)O)=CC[C@H]2c2ccccc2)cc1 as the compound, how does the z-score read?
**A.** Its z-score is -2.32.
